Sampled rows, rich in hits. Any-hit rate of the full collection: about 19%.
HT1080NT lethal: kills 2HG-producing HT-1080-NT fibrosarcoma cells | HT-1080-NT fibrosarcoma viability, CellTiter-Glo ATP luminescence, 48 h | Potency, µM (doses to about 46.1 µM), actives largely listed as cytotoxic | actives 1.6% (n = 360,000) | AID 686970;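 further: NT is the 2HG producing partner of a matched IDH1 knockdown line; nearly all actives have a fitted effect of over 55% in size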
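Viability by CellTiter-Glo luminescence after 48 h compound exposure at 37C of HT-1080-NT cells (750/well, RPMI, 5% FBS). % activity scaled between DMSO wells and medium-only wells, then curve-fitted and categorized by curve class.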
TDP1 cell CPT: growth inhibition of DT40 Tdp1-/-;hTDP1 cells with camptothecin (screen for TDP1 inhibitors) | Potency, µM (titrated, usually from 46.2 µM), actives largely listed as inhibitors | actives 12% (n = 420,000) | chicken DT40 Tdp1-/-;hTDP1 cells + 20 nM CPT, ATP luminescence, 48 h; further: nearly all actives have a fitted effect of over 55% in size
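Cell growth measured by CellTiter-Glo luminescence after a minimum 48 h, 37 C compound exposure with 20 nM CPT in Tdp1-knockout DT40 cells stably expressing hTDP1, seeded 400/well; qHTS titration format.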
HT1080 IDH1KD tx: HT-1080 IDH1 knockdown cell toxicity (counter line) | AID 686971 | actives 2% (n = 360,000) | Potency, µM (series often up to 46.1 µM), actives largely listed as cytotoxic | HT-1080 IDH1 knockdown viability, ATP luminescence, 48 h
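Viability of IDH1-knockdown HT-1080 fibrosarcoma cells was assessed by CellTiter-Glo after 48 h at 37 °C with titrated compound; concentration-effect curves were classified by fit quality and response size.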
IL1B secr inh: blocks inflammasome-driven IL-1 beta release | THP-1 LPS/ATP IL-1B secretion, AlphaLISA, 16 h; hits give low values | activity change, % at 57.5 µM | AID 743279 | actives 4.7% (n = 360,000); in the data active means activity change below about -50%; inconclusive means mostly about -30% to -49%
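Secreted IL-1B measured by AlphaLISA bead assay after 16 h compound exposure of THP-1 cells; compounds (final up to 57.5 uM) added 1 h before LPS (250 ng/mL) and ATP (1.25 mM) stimulation; lower signal means less secretion.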
TDP1 cell noCPT: qHTS for Inhibitors of human tyrosyl-DNA phosphodiesterase 1 (TDP1): qHTS in cells in absence of CPT; actives 15% (n = 420,000); DT40 Tdp1-/- hTDP1 cells, no CPT, ATP luminescence, 48 h; AID 686978, 2013; Potency, µM (series often up to 46.2 µM), most hits filed as inhibitors; further: nearly all actives have a fitted effect of over 55% in size
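Compound effects on proliferation are scored in DT40 Tdp1-/-;hTDP1 cells in the absence of CPT. ATP levels (CellTiter-Glo luminescence) are recorded after a ≥48 hr, 37 °C incubation.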
Hits are given with their value; - = inactive; ? = inconclusive; . = no result shown; [ ] = remark or other dose. Unless noted, the call rests on the fitted dose curve; in most records, active means well fitted curve in the direction sought with a large enough effect; inconclusive means small, poorly fitted or top-dose-only effect, or another doubt; inactive means no such curve, though single readings can be large; an effect the other way counts as inactive or inconclusive.

SMILES	HT1080NT lethal	TDP1 cell CPT	HT1080 IDH1KD tx	IL1B secr inh	TDP1 cell noCPT
COc1cccc2c1cc1c(=O)n(CC(=O)N3CCN(c4cc(Cl)ccc4C)CC3)nc(C)n12	.	-	.	.	-
COc1ccc(C)cc1N1CC(C(=O)Nc2ccccc2N2CCCCC2)CC1=O (centres undefined)	-	?	-	-	21µM
C[C@]12c3[nH]c4ccc(Cl)cc4c3CCN1C(=O)[C@@H](CC(=O)NCc1cccc(C(F)(F)F)c1)C[C@@H]2C(=O)N1CCCCC1	-	?	-	?	21µM
COc1cc(C(=O)N2CCN(c3cccc(C(F)(F)F)c3)CC2)ccc1OCC(=O)N1CCOCC1	-	23µM	-	-	21µM
CCCCN(CC)CCCNC(=S)Nc1ccc2nc(N3CCN(CC)CC3)cc(C)c2c1	16µM	?	?	?	16µM
O=C1N=C(N2CCCCC2)SC1=C1CCCC1	-	-	-	-	-
COc1ccc(S(=O)(=O)NN(C)c2nc(C(F)(F)F)nc3ccccc23)cc1	20.6µM	?	16.4µM	-	?
Cc1cccc(NC(=O)Cn2c(=O)n(CCc3ccccc3)c(=O)c3sc4ccccc4c32)c1	.	16µM	.	.	23µM
C=CCn1c(SCc2ccc(C#N)cc2)nnc1-c1ccc(C)cc1	-	?	-	-	16µM
O=C(N/N=C/c1sc2ccccc2c1O)c1cccc2ccccc12	?	2.6µM	?	-	5.2µM
CCOc1ccc(-c2nnc(-c3ccccc3)n2-c2ccccc2)cc1	-	?	-	-	10.3µM
CCN1CCN(c2nc(Nc3cccc(C)c3)nc(N)c2[N+](=O)[O-])CC1	-	?	-	?	18µM
CCN(CC)CCNC(=O)CCc1c(C)nc2c(c(C)nn2-c2ccc(C)c(C)c2)c1C	?	?	25.9µM	-	16.4µM
O=c1cc(C(Cl)(Cl)Cl)oc2c1ccc1ccccc12	16µM	0.15µM	12µM	-73	0.52µM
Cc1ccc(CN2C(=O)C(C)Sc3ccc(C#N)cc32)cc1 (centres undefined)	-	-	-	-	?
CCCCOc1ccc(C2OC34CCCCC3C(C#N)(C#N)C2(C#N)C(=N)O4)cc1 (centres undefined)	-	-	-	-	-
CCNC(=O)NC(=O)C(C)OC(=O)c1oc2ccccc2c1CSC1CCCCC1 (centres undefined)	-	?	-	-	?
CC(NS(=O)(=O)c1ccc2c(c1)CC(C)N2C(=O)C1CC1)c1ccccc1 (centres undefined)	-	-	-	-	-
O=S(=O)(c1ccccc1)c1cccc(S(=O)(=O)N2CCCCC2)c1	-	?	-	-	?
COc1ccccc1CNC(=O)[C@@H](NC(=O)C1CCN(C(=O)[C@@H]2CCCN2C(=O)OC(C)(C)C)CC1)C(C)C	-	-	-	-	-
CCSc1nc(-c2ccccc2F)nc2c1Cc1c(CO)cnc(C)c1O2	.	-	.	.	-
Cc1ccc(CNC(=O)Cc2c(C)c3cc4c(C)coc4cc3oc2=O)cc1	.	-	.	.	-
Cc1ccc(NC(=O)c2ccc(F)c(S(=O)(=O)NCCc3ccccc3)c2)cc1F	.	21µM	.	.	23µM
CN1CCN(c2ncc3nc(-c4cn(C)c5ccccc45)c(=O)n(C[C@H]4CCCO4)c3n2)CC1	.	20.6µM	.	.	?
CC(=O)c1cnc2c(-c3ccccc3)c(C)nn2c1C	-	-	-	-	-
SMILES	HT1080NT lethal	TDP1 cell CPT	HT1080 IDH1KD tx	IL1B secr inh	TDP1 cell noCPT
CC(S)C(=O)NCC(=O)O (centres undefined)	.	?	.	.	-
c1ccc(-c2cc3c(N4CCCCC4)ncnc3s2)cc1	-	-	-	-	?
CC(c1ccncn1)N(C)C(=O)c1ccc2oc(Cc3ccccc3)nc2c1 (centres undefined)	-	-	-	-	?
COc1cccc(Nc2cc(C)nc3ccccc23)c1	-	?	-	-	20.6µM
CC12Cc3ccc4ccccc4c3C=C1C[N+](C)(C)C2 (centres undefined)	-	-	-	-	-
CC(C)(C)NC(=O)NC(=O)CN1CCN(C(c2ccccc2)c2ccccc2)CC1	-	9.2µM	-	-	?
O=S(=O)(N/N=C\c1ccc(-c2ccccc2Cl)o1)c1ccccc1	-	11.2µM	?	-	11.2µM
Cc1cc(C)c(NC(=O)CSc2n[nH]c(-c3ccccc3Cl)n2)c(C)c1	.	?	.	.	6.5µM
CC[n+]1c(C)sc2cc(C)ccc21	-	3.7µM	-	-	3.7µM
CCO[C@H]1OC(C(=O)NCc2nc3ccccc3[nH]2)=C[C@@H](C2CC2)[C@@H]1CCCO	?	0.82µM	2.06µM	-	0.581µM
O=C(Nc1cccc2c1CCCC2)c1ccc(Cl)c([N+](=O)[O-])c1	-	?	-	-72.9	16.4µM
CC1=C(c2ccc(C)cc2)S(=O)(=O)NC1=NCCCN1CCN(c2ccc(F)cc2)CC1	.	15µM	.	.	15µM
CN1OC[C@@H]2CN(C(=O)C(C)(C)C)[C@H](c3cccc(Br)c3)C[C@@H]21	-	-	-	-	-
Cc1cc(/C([O-])=C(/C(=S)Nc2ccc(F)cc2)[n+]2ccccc2)c(C)n1Cc1ccccc1Cl	-	21µM	-	-	23µM
Cc1ncoc1C(=O)N1CCOc2ccc(CN3CCN(c4ccccn4)CC3)cc2C1	.	-[9.04 µM]	.	.	?
CC(C)(CC(=O)O)CC(=O)NNc1ncccc1C#N	-	-	-	-	-
COc1ccc(CCNC(=O)c2cccc3ccccc23)cc1OC	-	-	-	-	-
Cc1ccc(C)c(CSc2nc(-c3ccccc3F)nc3c2Cc2c(CO)cnc(C)c2O3)c1	.	-	.	.	-
Cc1ccc(OC(=S)Nc2ccccc2)c(C)c1	-	?	-	-	16µM
CCOC(=O)c1c(C)[nH]c(C(=O)N/N=C\c2ccccc2O)c1C	7.31µM	4.11µM	5.8µM	-	3.66µM
CC(=O)Nc1ccc(C(=O)N2CCCC(c3cc(C(=O)NCc4ccc(F)cc4)no3)C2)cc1 (centres undefined)	-	?	-	-	?
COc1ccc(-c2cc(=O)c3cc(OC)ccc3o2)cc1	-	-	-	-	-
Nc1ncnc2c1nc(-c1ccccc1)n2C1OC(CO)C(O)C1O (centres undefined)	-	-	?	-50	-
Cc1ccc(CN2[C@@H](c3ccccc3)COCCS2(=O)=O)cc1	-	?	-	-	?
Cc1cc(C)cc(C(=O)NC(CC(N)=O)c2ccc(NC3CCCCCC3)c([N+](=O)[O-])c2)c1 (centres undefined)	-	?	-	-	?
COC(=O)c1cc2sccc2n1Cc1c(C)cc(C)cc1C	.	-	.	.	?
CC(C)Oc1ccc(S(=O)(=O)N2CCOCC2)cc1NC(=O)c1ccc(Cl)c(S(=O)(=O)N2CCOCC2)c1	-	-	-	?	-
CC=Cc1cc(OC)c2c(c1)C(C)C(c1ccc(O)c(OC)c1)O2 (centres undefined)	-	?	-	-65	?
O=C1C=C(c2ccc(-c3ccccc3)cc2)C[C@@H](c2ccc(F)cc2)C1	-	18µM	-	-	?

Screens from PubChem BioAssay.
